Screening results: PubChem BioAssay, National Center for Advancing Translational Sciences (NCATS)
Pf growth 48h: P. falciparum growth inhibition at 48 hours (one generation); P. falciparum luciferase growth in erythrocytes, 48 h; Potency, µM (highest dose often 28.7 µM), actives largely listed as inhibitors; 310,000 tested, 5.9% active; AID 504832
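Luminescence readout; reporter = integrated firefly luciferase in P. falciparum. RBC culture at 2% hematocrit, 0.1% parasitemia final, 37 C/5% CO2; decreased signal taken as growth inhibition.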
HCMV inh: blocks human cytomegalovirus replication | activity change, negative = inhibition, % at 57.5 µM | 410,000 tested, 4.5% active | HFF cells, HCMV-luciferase reporter, 72 h; stronger effect = lower value; in the data active = activity change below about -60%; inconclusive = no clear call, values can overlap the other calls; inactive = above about -39%
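Steps: HFFs plated, 16 h 37C; compounds added; HCMV-luciferase added to MOI 1 PFU/cell; 72 h 37C; OneGlo reagent, 5 min room temperature; luminescence read, normalized to controls.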
Pf growth 96h: P. falciparum growth inhibition at 96 hour, primary screen for plastid delayed-death inhibitors | P. falciparum luciferase reporter growth, 96 h | Potency, µM (top dose mostly 28.7 µM), most hits filed as inhibitors | 320,000 tested, 6.9% active | AID 504834
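Erythrocytes infected with luciferase-expressing P. falciparum were dispensed at 2% hematocrit and 0.05% parasitemia (final), then incubated with compounds 96 hours at 37 C in 5% CO2. Luminescence after detection reagent addition reported growth.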
CHX counter: counter-screen hit for Shiga toxin inhibitors, cycloheximide. cell reporter, cycloheximide protein synthesis inhibition counterscreen. max response, %. 300,000 tested, 12% active; in the data active = max response mostly above about 13%, no sharp cut-off; inactive = mostly below about 14%; note: read at 38.3 µM for the half of the compounds with a filed dose
Shiga toxin inh: inhibitors of Shiga toxin in Vero cells; Vero cells, Shiga toxin protein synthesis inhibition reporter; AID 2315; 290,000 tested, 9.2% active; inhibition, % at 38.7 µM; in the data active = inhibition mostly above about 28%, no sharp cut-off; inactive = mostly below about 43%
Of the large screens only hits and unclear results are named; the others gave an inactive call. A selection: hits, their analogues and other compounds. The true share with any hit is near 20%. Unless noted, calls come from the whole dose curve; as a rule, active = well fitted inhibition curve with a large enough effect; inconclusive = small, poorly fitted or top-dose-only effect, or another doubt; inactive = no such curve, though single readings can be large or run the other way.

O=C(CN(Cc1ccccc1)C1=NCCS1)c1ccc(Cl)cc1	Pf growth 96h inconclusive
Cc1nnc(N2CCCC(C(=O)NCc3ccccc3)C2)c2nn(-c3ccccc3)c(C)c12 (stereo not given)	none (no result: Pf growth 48h, Pf growth 96h, CHX counter, Shiga toxin inh)
O=C(CSC1c2ccccc2-c2ccccc21)N/N=C/c1ccc(C(=O)O)cc1	Pf growth 48h inconclusive
COC(=O)c1ccc(N2CCN(CC(=O)c3ccc(-c4ccccc4)cc3)CC2)c([N+](=O)[O-])c1	Pf growth 48h 12µM, Pf growth 96h inconclusive, CHX counter 85, Shiga toxin inh 60
Cc1ccc(/C=C(\C#N)C(=O)Nc2ccccn2)o1	CHX counter 28.4
CCOc1ccc(-n2c(SCC(=O)Nc3cc(C)on3)nnc2-c2c[nH]c3ccccc23)cc1	Pf growth 96h 5.9µM (no result: Pf growth 48h)
Cc1ccc(NC(=O)CN2CCN(S(=O)(=O)c3cccs3)CC2)cc1S(=O)(=O)N(C)C	Pf growth 48h inconclusive, HCMV inh inconclusive, Pf growth 96h inconclusive
COc1ccc(C2=NOC(Cn3nc(C(=O)NCc4ccc(C)cc4)cc3-c3ccccc3)C2)cc1 (stereo not given)	Pf growth 48h 10µM, Pf growth 96h 10µM (no result: CHX counter, Shiga toxin inh)
CCc1cc(C(=O)N2CCCC(C(=O)c3ccc(C(F)(F)F)cc3)C2)n(C)n1 (stereo not given)	none
Cc1onc(-c2c(Cl)cccc2Cl)c1C(=O)N1CCCc2ccccc21	HCMV inh inconclusive, Pf growth 96h inconclusive (no result: Pf growth 48h)
CCOC(=O)c1cnc(N2CCN(c3ccccc3)CC2)[nH]c1=O	none
CC(C)c1ccc(NC(=O)COc2ccccn2)cc1	CHX counter 45, Shiga toxin inh 84
CC[C@H](C)C(C(=O)N1CCN(C(=O)OC(C)(C)C)CC1)n1cc(C(Cc2ccc(O)cc2)NC(=O)OC(C)(C)C)nn1 (stereo not given in full)	Pf growth 48h inconclusive, Pf growth 96h 1.7µM
CC12C(=O)N(c3ccc(C(=O)N4CCOCC4)cc3)C(=O)C1C1c3ccccc3C2c2ccccc21 (stereo not given)	HCMV inh -101
Cc1cc(C(=O)CN2CCCC2)c(C)n1-c1ccc(F)cc1	Pf growth 48h inconclusive, Pf growth 96h inconclusive
Cc1ccc2cc(-c3noc(C4CCCO4)n3)c(=O)[nH]c2c1 (stereo not given)	Pf growth 96h inconclusive, CHX counter 17 (no result: Pf growth 48h)
CC1CC(C)CN(C(=O)c2ccc(-c3ccc([N+](=O)[O-])cc3)o2)C1 (stereo not given)	HCMV inh inconclusive (no result: CHX counter, Shiga toxin inh)
CC(Sc1nnc(-c2ccc(Cl)cc2Cl)n1Cc1ccccc1)C(=O)Nc1nccs1 (stereo not given)	Pf growth 48h inconclusive, Pf growth 96h 9.3µM
CCOc1ccccc1N(CC(=O)Nc1ccc2c(c1)OCCO2)S(C)(=O)=O	Pf growth 96h 4.15µM
O=C(Nc1ccc2c(c1)oc1ccccc12)c1ccncc1	Pf growth 96h inconclusive, CHX counter 51, Shiga toxin inh 67
COc1ccc(N(C(=O)c2cccc(OC)c2OC)C2C=CS(=O)(=O)C2)cc1 (stereo not given)	Pf growth 96h 2.3µM
COc1cccc(NC(=O)C2CCC(CNS(=O)(=O)c3csc(C(N)=O)c3)CC2)c1 (stereo not given)	none (no result: Pf growth 48h, Pf growth 96h, CHX counter, Shiga toxin inh)
CNC(=O)COc1ccccc1C(=O)Nc1ccc2c(c1)oc1ccccc12	HCMV inh -69, Pf growth 96h 4.7µM (no result: Pf growth 48h)
Cc1cccc(CNC(=O)C2CCCN(c3nn4c(=O)cc(C)nc4s3)C2)c1 (stereo not given)	none
CSc1ccccc1OCc1cc(C(=O)N(C)Cc2ccc(C)o2)no1	Pf growth 96h inconclusive, CHX counter 54, Shiga toxin inh 79
Cc1ccc2c(c1)COc1c3ccc(C(=O)O)cc3nn1-2	none
S=c1[nH]c2cnc(Cl)nc2[nH]1	HCMV inh -68 (no result: Pf growth 48h, Pf growth 96h, CHX counter, Shiga toxin inh)
Cn1nnnc1SCC(=O)N1CCN(c2ccc(Cl)cc2)CC1	none
Cc1onc(-c2c(Cl)cccc2Cl)c1C(=O)N1CCc2ccccc2C1	Pf growth 48h 10.4µM, Pf growth 96h 7.38µM
COCCCNC(=O)Cn1nnc(-c2ccccc2NC(=O)c2ccccc2F)n1	HCMV inh inconclusive
N/C(=N\OC(=O)C1CCCCC1)c1ccncc1	CHX counter 11, Shiga toxin inh 30
NS(=O)(=O)c1ccc(NCC2COc3ccccc3O2)c([N+](=O)[O-])c1 (stereo not given)	CHX counter 16
COc1ccccc1-n1c(C)nnc1SCC(N)=O	none
CCCCOc1ccc(C(=O)Nc2ccc(OCC(=O)N3CCOCC3)cc2)cc1	Pf growth 96h inconclusive, CHX counter 26, Shiga toxin inh 51
CCOC(=O)c1c(NC(=O)CSc2nnc(C)s2)sc2c1CCC(CC)C2 (stereo not given)	Pf growth 48h inconclusive, Pf growth 96h inconclusive
Cc1ccccc1NC(=S)NC(NC(=O)c1ccco1)C(Cl)(Cl)Cl (stereo not given)	Pf growth 48h inconclusive, Pf growth 96h 9.3µM
CC(=O)N/C(=C\c1cccc([N+](=O)[O-])c1)C(=O)NC1CCCCC1	CHX counter 49, Shiga toxin inh 61
CCN(CC)CCN(C(=O)C1=COCCO1)c1nc2c(OC)ccc(OC)c2s1	Pf growth 48h inconclusive
COc1ccc(CN2CCCCC2c2cccnc2)cc1C (stereo not given)	Pf growth 48h 13µM
Cc1cc(C)n(-c2ccc(C(=O)NCc3ccc4c(c3)OCO4)cc2)n1	none
COC(=O)C1=C(c2ccc(OC(F)(F)F)cc2)C[C@@H]2CC[C@H]1N2C(=O)N1CCC(C)CC1	Pf growth 48h inconclusive, HCMV inh -64, Pf growth 96h inconclusive (no result: CHX counter, Shiga toxin inh)
COc1ccc2c(=O)c(-c3nc(C)cs3)coc2c1	CHX counter 45.2, Shiga toxin inh 78.8
NC(=S)NS(=O)(=O)c1ccc(N)cc1	none (no result: HCMV inh, CHX counter, Shiga toxin inh)
Cn1nc(C(F)(F)F)cc1Oc1ncc(C(F)(F)F)cc1Cl	HCMV inh -62
O=C(NC1CCCc2ccccc21)N[C@@H](Cc1ccccc1)C(=O)O (stereo not given in full)	none
Cc1noc(C)c1-c1ccc2ncnc(NCc3ccc(-c4ccccc4)cc3)c2c1	CHX counter 38, Shiga toxin inh 48 (no result: Pf growth 48h, HCMV inh, Pf growth 96h)
O=C(CSc1ccc2ccccc2n1)N/N=C/c1ccc(O)cc1	Pf growth 96h inconclusive, CHX counter 11
CCOC(=O)N1CCc2c(sc(NC(=O)C3=COCCO3)c2C(N)=O)C1	Pf growth 48h inconclusive, Pf growth 96h inconclusive
COc1ccc(/C=C/C(=O)NCC(=O)N/N=C/c2cccs2)cc1	none
Cc1ccc(S(=O)(=O)N(C)CC(=O)Nc2ncccc2C)cc1	none (no result: CHX counter, Shiga toxin inh)
CC1CCN(c2c(NCc3ccc(C(=O)N4c5ccccc5CC4C)cc3)c(=O)c2=O)CC1 (stereo not given)	Pf growth 48h inconclusive
Cc1nnc(NC(=O)CSc2nccn2-c2cccc(Cl)c2)s1	none (no result: Pf growth 48h, Pf growth 96h, CHX counter, Shiga toxin inh)
Cc1noc(C)c1CSc1ccccc1C(=O)Nc1nccs1	none (no result: Pf growth 96h)
CN(CC(=O)Nc1ccc(Cl)c(C(F)(F)F)c1)C(=O)/C=C/c1ccco1	Shiga toxin inh 37.2
CSc1ccc(CCNC(=O)Cn2ncc3c(=O)oc4ccc(C)cc4c32)cc1	none (no result: Pf growth 48h, Pf growth 96h, CHX counter, Shiga toxin inh)
